This passage reports growth reduction results from the supplement of paper PMC12024424.

The structures appear in SMILES notation. Counter-ions that a name gives are not always drawn.

The test relates to Staphylococcus aureus Sa2 (MRSA, cystic fibrosis isolate). The experiment in a line: growth reduction vs untreated control (viable cell count); higher = stronger antibacterial activity; extreme values may be limits of the assay. To be noted: 0.1 mM; 24 h. As to the method:
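Single-dose screen of the MedChem Express Drug Repurposing Library (0.1 mM, 1% DMSO) against planktonic MRSA S. aureus Sa2 (CF isolate) in TSB in 96-well plates, 37 °C aerobic, 24 h. Assays were run in triplicate and repeated twice.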
`COc1ccc(C(=O)NC2(C(=O)O)Cc3ccccc3C2)cc1OCCc1cccc(C)c1` displayed a growth reduction of 96%.
The value for `OC(c1cc(C(F)(F)F)nc2c(C(F)(F)F)cccc12)C1CCCCN1` (configuration not stated) [Mefloquine (hydrochloride)] was 100%; that for `CCCCc1nc(-c2ccc(OCCCN(CC)CC)cc2)cn1-c1ccc(Oc2ccc(Cl)cc2)cc1` [Azeliragon] was 100%.
The result for `Cc1ccc(C(=O)Nc2ccc(CN3CCN(C)CC3)c(C(F)(F)F)c2)cc1C#Cc1cnc2[nH]ncc2c1` reads 100%.
For `Oc1c(I)cc(Cl)c2cccnc12` [Clioquinol], the growth reduction came to 100%.
On to `Cc1nc2c([nH]1)-c1ccccc1N(C(=O)c1ccc(NC(=O)c3ccccc3-c3ccccc3)cc1)CC2` [Conivaptan (hydrochloride)], for which the growth reduction stood at 100%.
The compound `C#C[C@]1(O)CC[C@H]2[C@@H]3CCC4=CCCC[C@@H]4[C@H]3C(=C)C[C@@]21CC` [Desogestrel] had a growth reduction of 100%.
Turning to `Fc1ccc(C(c2ccc(F)cc2)N2CCN(C/C=C/c3ccccc3)CC2)cc1` [Flunarizine (dihydrochloride)], the growth reduction came to 98%.
In turn, `CCCCN(CCCC)C(=O)CN1C[C@H](c2ccc3c(c2)OCO3)[C@@H](C(=O)O)[C@@H]1c1ccc(OC)cc1` [Atrasentan (hydrochloride)] registered a growth reduction of 98%.
The value for `CC1(C)CCC(C)(C)c2cc(Cn3cccn3)c(/C=C/c3ccc(C(=O)O)cc3)cc21` [Palovarotene] was 100%; that for `C=C[C@@H]1C[C@]1(NC(=O)[C@@H]1C[C@@H]2CN1C(=O)[C@H](C(C)(C)C)NC(=O)O[C@@H]1C[C@H]1CCCCCc1nc3ccc(OC)cc3nc1O2)C(=O)NS(=O)(=O)C1CC1` [Grazoprevir potassium salt] was 100%; that for `COC(=O)[C@]12CCC(C)(C)C[C@H]1[C@H]1C(=O)C=C3[C@@]4(C)C=C(C#N)C(=O)C(C)(C)[C@@H]4CC[C@@]3(C)[C@]1(C)CC2` [Bardoxolone methyl] was 100%.
The result for `CCN1CCN(Cc2ccc(-c3cc4c(N[C@H](C)c5ccccc5)ncnc4[nH]3)cc2)CC1` reads 100%; that for `Nc1ccc(S(=O)(=O)Nc2cnc3c(Cl)cccc3n2)cc1` [Chloroquinoxaline sulfonamide], 99%.
With `Cc1cc(CC(C)CC(C)(C)C)n(O)c(=O)c1` (configuration not stated) [Piroctone olamine], the growth reduction worked out at 100%.
As for `CCCCCCCCc1ccc(CCC(N)(CO)CO)cc1` [Fingolimod (hydrochloride)], the growth reduction turned out to be 100%.
For `Cc1ccc(C#Cc2ccc(S(=O)(=O)N[C@H](Cc3c[nH]c4ccccc34)C(=O)O)s2)cc1`, the growth reduction turned out to be 100%.
The compound `CC(C)(C)NC(=O)N[C@H](C(=O)N1C[C@H]2[C@@H]([C@H]1C(=O)NC(CC1CCC1)C(=O)C(N)=O)C2(C)C)C(C)(C)C` (some centres not stated) [Boceprevir] returned a growth reduction of 92%.
The value for `COc1cc2ncnc(Nc3ccc(F)c(Cl)c3)c2cc1NC(=O)/C=C/CN1CCCCC1` [Dacomitinib] was 100%; that for `C[C@@H]1CCc2ncc(F)cc2[C@H]2CCCN2c2ccn3ncc(c3n2)C(=O)N1` [Selitrectinib] was 97%.
The compound `C[C@H](Nc1cc(-c2cnn(C)c2)cc(Nc2cnccn2)n1)c1ccc(F)cc1` [Ilginatinib] had a growth reduction of 94%.
The value for `OCCN1CCN(CCCN2c3ccccc3Sc3ccc(Cl)cc32)CC1` [Perphenazine] was 100%; that for `CCCCCCCCCCCC[N+](C)(C)CCOc1ccccc1` [Domiphen (bromide)] was 100%.
The compound `Cc1cc(SCc2sc(-c3ccc(C(F)(F)F)cc3)nc2C)ccc1OCC(=O)O` returned a growth reduction of 100%.
The result for `CO[C@@H](Cc1ccc(OCCc2nc(-c3ccccc3)oc2C)c2ccsc12)C(=O)O` [Aleglitazar] reads 90%; that for `CC[C@@]1(O)C[C@H](O[C@H]2C[C@H](N(C)C)[C@H](O[C@H]3C[C@H](O)[C@H](O[C@H]4CCC(=O)[C@H](C)O4)[C@H](C)O3)[C@H](C)O2)c2c(cc3c(c2O)C(=O)c2c(O)cccc2C3=O)[C@H]1C(=O)OC` [Aclacinomycin A hydrochloride], 100%.
The result for `O=C(Nc1ncc(SCCN2CCCC2)s1)[C@]1(c2ccc(S(=O)(=O)C3CC3)cc2)C[C@H]1C1CCCCC1` [Globalagliatin] reads 100%; that for `CN1C(=O)[C@@H](NC(=O)c2n[nH]c(Cc3ccccc3)n2)COc2ccccc21`, 90%.
For `CC(C)=CCC/C(C)=C/CC/C(C)=C/CSc1ccccc1C(=O)O` [Salirasib], the growth reduction was determined as 100%.
Take `CC(C)COc1ccc(CNC(=O)N(Cc2ccc(F)cc2)C2CCN(C)CC2)cc1` [Pimavanserin]: the growth reduction was 100%.
The value for `N[C@@H](Cc1cc(I)c(Oc2cc(I)c(O)c(I)c2)c(I)c1)C(=O)O` [L-Thyroxine (sodium salt pentahydrate)] was 100%; that for `Clc1ccc(COC(Cn2ccnc2)c2ccc(Cl)cc2Cl)c(Cl)c1` (configuration not stated) [Miconazole (nitrate)] was 100%.
